Records with an inconclusive call do not appear. The source made the active and inactive calls. Calls come from the whole dose curve; as a rule, active = well fitted inhibition curve with a large enough effect; inconclusive = small, poorly fitted or top-dose-only effect; inactive = flat fitted curve, though single readings scatter.
Key:
Assay in all cases: qHTS profiling for inhibitors of Plasmodium falciparum proliferation (AID 504749); note: nearly all actives have a fitted effect of over 60% in size
Settings in all cases: P. falciparum in erythrocytes, SYBR Green DNA, 72 h; series mostly up to 28.7 µM
CP286 = tested on: CP286
Procedure, shortened: (§1)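 SYBR Green fluorescence of parasite DNA, read after lysis and overnight dark incubation, measured growth over 72 h in erythrocyte culture at 0.3% parasitemia and 2.5% hematocrit. Data normalised to DMSO and 0.29 uM artemisinin, with plate-drift correction.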

CP297 = tested on: CP297
Procedure, shortened: as §1

CP335 = tested on: CP335
Procedure, shortened: as §1

DIV14 = tested on: DIV14
Procedure, shortened: as §1

DIV17 = tested on: DIV17
Procedure, shortened: as §1

DIV30 = tested on: DIV30
Procedure, shortened: as §1

ECU = tested on: ECU
Procedure, shortened: as §1

FAB9 = tested on: FAB9
Procedure, shortened: as §1

GB4 = tested on: GB4
Procedure, shortened: as §1

ICS = tested on: ICS
Procedure, shortened: as §1

N140 = tested on: N140
Procedure, shortened: as §1

CP305 = tested on: CP305
Procedure, shortened: as §1

CP315 = tested on: CP315
Procedure, shortened: as §1

CP325 = tested on: CP325
Procedure, shortened: as §1

CP329 = tested on: CP329
Procedure, shortened: as §1

DFO2036 = tested on: DFO2036
Procedure, shortened: as §1

HB3 = tested on: HB3
Procedure, shortened: as §1

Dd2 = tested on: Dd2
Procedure, shortened: as §1

JCK = tested on: JCK
Procedure, shortened: as §1

CP291 = tested on: CP291
Procedure, shortened: as §1

Measured: Potency
Potency is the fitted concentration of half-maximal effect.

CC1=C(C)C(=O)C(CCCCC#CCCCC#CCO)=C(C)C1=O
inactive: FAB9
active: CP286 11.2 µM | CP297 15.1 µM | CP335 13.5 µM | DIV14 5.36 µM | DIV17 6.01 µM | DIV30 7.57 µM | ECU 2.82 µM | GB4 7.57 µM | ICS 2.24 µM | N140 7.94 µM

CCCN1C[C@H](CSC)C[C@@H]2c3cccc4[nH]cc(c34)C[C@H]21
inactive: CP297 | CP305 | CP315 | CP325 | CP329 | DFO2036 | FAB9 | HB3
active: DIV17 7.57 µM | ICS 11.2 µM

COCCCC/C(=N\OCCN)c1ccc(C(F)(F)F)cc1
inactive: FAB9 | HB3 | JCK
active: Dd2 7.94 µM

CN1C[C@H](C(=O)N[C@]2(C)O[C@@]3(O)[C@@H]4CCCN4C(=O)[C@H](Cc4ccccc4)N3C2=O)C[C@@H]2c3cccc4[nH]cc(c34)C[C@H]21
active: CP291 16.9 µM | CP297 4.26 µM | CP325 12 µM | CP335 8.49 µM | DIV14 0.675 µM | DIV17 0.426 µM | DIV30 0.757 µM | GB4 6.01 µM

Fc1ccc(C(c2ccc(F)cc2)N2CCN(C/C=C/c3ccccc3)CC2)cc1
active: ECU 11.2 µM | HB3 11.2 µM | ICS 8.91 µM | N140 11.2 µM

c1cc(CN2CCCCC2)cc(OCCCNc2nc3ccccc3s2)c1
inactive: FAB9 | JCK
active: Dd2 6.31 µM

CN(C)C/C=C(/c1ccc(Br)cc1)c1cccnc1
inactive: CP286 | CP305 | CP315 | CP325 | CP329 | CP335 | DFO2036 | DIV17 | DIV30 | FAB9 | HB3 | JCK | N140
active: Dd2 12.6 µM

CN(C)CCCN1c2ccccc2Sc2ccccc21
active: DIV14 1.81 µM | DIV17 2.87 µM | Dd2 3.16 µM
inactive: CP297 | ECU | FAB9 | HB3

CN(C)CC/C=C1\c2ccccc2COc2ccccc21
active: Dd2 8.91 µM
inactive: CP297 | CP315 | DFO2036 | ECU | FAB9 | HB3 | JCK

O=C1NCN(c2ccccc2)C12CCN(CCCC(c1ccc(F)cc1)c1ccc(F)cc1)CC2
active: CP286 7.08 µM | CP305 7.57 µM | CP329 4.78 µM | CP335 4.78 µM | DFO2036 7.08 µM | DIV14 7.57 µM | DIV17 6.75 µM | Dd2 5.01 µM | ECU 5.62 µM | GB4 6.75 µM | HB3 7.08 µM | ICS 3.98 µM | N140 5.62 µM
inactive: FAB9

CN(C(=O)CCCOc1ccc2[nH]c(=O)ccc2c1)C1CCCCC1
inactive: CP286 | CP305 | CP315 | CP325 | CP329 | CP335 | DFO2036 | ECU | FAB9 | GB4 | HB3 | N140

CNCCC(Oc1ccccc1OC)c1ccccc1 (configuration not stated)
active: DIV14 4.78 µM | DIV17 8.49 µM | Dd2 6.31 µM
inactive: CP297 | CP315 | FAB9 | HB3

CCOC(=O)c1cnc2c(cnn2CC)c1NN=C(C)C
inactive: CP291 | CP305 | CP315 | CP325 | CP329 | CP335 | DFO2036 | DIV30 | Dd2 | ECU | FAB9 | GB4 | HB3 | JCK | N140

CCc1cccc(N(C)C(N)=Nc2cccc3ccccc23)c1
active: CP286 8.91 µM | DIV14 1.51 µM | DIV17 1.35 µM | DIV30 7.57 µM | Dd2 3.16 µM | ECU 7.94 µM | GB4 5.36 µM | ICS 2.82 µM
inactive: CP315 | FAB9 | HB3

CN(C)CC[C@@H](c1ccc(Br)cc1)c1ccccn1
inactive: CP286 | CP305 | CP315 | CP325 | DFO2036 | ECU | FAB9 | HB3
active: DIV14 3.79 µM | DIV17 7.57 µM | Dd2 2.51 µM

OC(CCN1CCCCC1)(c1ccccc1)C1CCCCC1 (configuration not stated)
inactive: CP286 | CP297 | CP305 | CP315 | CP325 | CP329 | DFO2036 | FAB9 | GB4 | HB3 | JCK

CCCCCCCC/C=C\CCCCCCCC(=O)NCc1ccc(O)c(OC)c1
active: Dd2 14.1 µM
inactive: CP297 | CP305 | CP315 | CP325 | CP329 | DIV17 | DIV30

CC(C)(C)c1ccc(C(=O)CCCN2CCC(OC(c3ccccc3)c3ccccc3)CC2)cc1
active: CP286 8.91 µM | CP305 10.7 µM | CP335 6.75 µM | Dd2 10 µM | GB4 10.7 µM | ICS 4.47 µM | N140 10 µM
inactive: CP315 | JCK

CC(C)COCC(CN(Cc1ccccc1)c1ccccc1)N1CCCC1 (configuration not stated)
inactive: CP325 | CP329 | DIV14 | DIV17 | ECU | FAB9 | HB3 | JCK

CCN(CC)CCNC(=O)c1cc(S(C)(=O)=O)ccc1OC
inactive: CP286 | CP335 | DFO2036 | Dd2 | ECU | FAB9 | HB3 | ICS | JCK | N140

COCCOC(=O)C1=C(C)NC(C)=C(C(=O)OC(C)C)C1c1cccc([N+](=O)[O-])c1 (configuration not stated)
inactive: CP329 | FAB9
active: CP335 4.78 µM | DIV14 13.5 µM | DIV17 13.5 µM | DIV30 12 µM | ICS 7.08 µM | N140 12.6 µM

NC(N)=NC(=O)Cc1c(Cl)cccc1Cl
active: CP329 6.01 µM | CP335 9.53 µM | DFO2036 10 µM | GB4 6.75 µM | ICS 7.94 µM
inactive: DIV14 | DIV17

CCOC(=O)C1=C(C)NC(C)=C(C(=O)OC)C1c1cccc([N+](=O)[O-])c1 (configuration not stated)
active: HB3 11.2 µM | N140 11.2 µM
inactive: CP315 | FAB9

COc1ccc(CCN(C)CCCC(C#N)(c2cc(OC)c(OC)c(OC)c2)C(C)C)cc1OC (configuration not stated)
inactive: FAB9
active: DIV17 13.5 µM | Dd2 5.62 µM | ICS 7.94 µM

NC(N)=N/N=C/c1c(Cl)cccc1Cl
active: CP286 11.2 µM | GB4 12 µM | ICS 8.91 µM
inactive: JCK
